AmpC no deterg = AmpC beta-lactamase inhibition without detergent; AID 485341; AmpC nitrocefin hydrolysis, absorbance 480 nm, 0.0001% Triton; 330,000 tested, 0.52% active; P00811; Potency, µM (top dose mostly 57.1 µM), inactives show at the highest dose activity change, negative = inhibition, usual class: inhibitors;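 note: potency is the fitted concentration of half-maximal effect; plate controls were no compound for no effect and no enzyme for full effect; nearly all actives have a fitted effect of over 20% in size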
Target sequence (P00811 whole entry, looked up): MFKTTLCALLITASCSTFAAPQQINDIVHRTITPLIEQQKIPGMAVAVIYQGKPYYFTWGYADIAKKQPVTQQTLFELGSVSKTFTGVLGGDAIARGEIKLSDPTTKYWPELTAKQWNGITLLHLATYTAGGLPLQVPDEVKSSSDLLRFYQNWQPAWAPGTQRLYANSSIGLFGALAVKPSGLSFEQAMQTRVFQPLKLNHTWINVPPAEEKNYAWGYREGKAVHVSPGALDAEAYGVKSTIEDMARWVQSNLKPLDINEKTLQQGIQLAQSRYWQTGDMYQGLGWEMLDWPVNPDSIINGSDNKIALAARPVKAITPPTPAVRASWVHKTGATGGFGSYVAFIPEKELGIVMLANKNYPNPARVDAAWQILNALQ
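20 mM phosphate pH 7.0 + 0.01% (detergent screen) or 0.0001% Triton X-100; 5.3 nM AmpC reagent; cpd preinc 15 min RT; nitrocefin (800 uM stock) to start; A480 q20 s × 4 min; Activity was normalised to no-enzyme and no-compound control wells.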
AmpC inh detg = AmpC beta-lactamase inhibition with detergent present; P00811; AmpC hydrolysis of nitrocefin, absorbance 480 nm, 0.01% Triton; Potency, µM (highest dose often 114 µM), without a hit: top-dose activity change, negative = inhibition, hits mostly inhibitors; 370,000 tested, 0.041% active; AID 485294;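 note: potency is the fitted concentration of half-maximal effect; 0% = no-compound wells and -100% = no-enzyme wells; nearly all actives have a fitted effect of over 25% in size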
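20 mM phosphate pH 7.0 + 0.01% (detergent screen) or 0.0001% Triton X-100; 5.3 nM AmpC reagent; cpd preinc 15 min RT; nitrocefin (800 uM stock) to start; A480 q20 s × 4 min; Activity was normalised to no-enzyme and no-compound control wells.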
Cycloheximide cs = counter-screen for Shiga toxin inhibitors: cycloheximide protein synthesis inhibition; cell reporter, cycloheximide protein synthesis inhibition counterscreen; max response, %; 300,000 tested, 12% active; AID 2314; in the data active = max response mostly above about 13%, no sharp cut-off; inactive = mostly below about 14%; note: read at 38.3 µM for the half of the compounds with a filed dose; 0% is about no effect
AMA1 RON2 block = inhibitors of Plasmodium falciparum AMA1-RON2 interaction; AlphaScreen AMA1-biotinylated RON2 peptide binding; Potency, µM (top dose mostly 58.2 µM), inactives show at the top dose activity change, negative = inhibition, hits mostly inhibitors; 360,000 tested, 0.2% active; AID 720542;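 note: potency is the fitted concentration of half-maximal effect; 0% = vehicle wells and -100% = peptide control; nearly all actives have a fitted effect of over 45% in size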
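AMA1 (3D7) with his tag at 25 nM final met compounds first, then biotinylated RON2 peptide at 25 nM; detection used donor plus acceptor beads, 10 µg/mL apiece, read by AlphaScreen after 30 min at room temperature.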
Shiga inhibitor = inhibitors of Shiga toxin in Vero cells; Vero cells, Shiga toxin protein synthesis inhibition reporter; inhibition, % at 38.7 µM; 290,000 tested, 9.2% active; AID 2315; in the data active = inhibition mostly above about 28%, no sharp cut-off; inactive = mostly below about 43%; note: 0% is about no effect
SARS PLpro yeast = SARS-CoV PLP inhibition in yeast | S. cerevisiae expressing SARS-CoV PLpro, growth rescue | Potency, µM (highest dose often 32.9 µM), for the others: at the top dose activity, positive = growth rescue, actives largely listed as activators | 330,000 tested, 0.19% active | AID 485353; calls by dose curve; note: potency is the fitted concentration of half-maximal effect; 0% is about no effect; nearly all actives have a fitted effect of over 55% in size
* marks the source's active call; other numbers are inactive results; u = inconclusive; x = no result shown; + = active, no number; [ ] = another dose, or the depositor's remark. The entries come from a sample that favours hits as a whole. Unless noted, calls come from the whole dose curve; as a rule, active = well fitted curve in the direction sought with a large enough effect; inconclusive = small, poorly fitted or top-dose-only effect, or another doubt; inactive = no such curve, though single readings can be large; an effect the other way counts as inactive or inconclusive.

SMILES	AmpC no deterg	AmpC inh detg	Cycloheximide cs	AMA1 RON2 block	Shiga inhibitor	SARS PLpro yeast
CCCCn1c(O)c(C(CC)=NCCN2CCCCC2)c(=O)[nH]c1=O	158%	-16%	-4	10%	23	4%
O=C(CCSc1nc2ccccc2o1)N1CCOCC1	-16%	-8%	32*	-6%	56*	-29%
Nc1nc(SCc2ccc(Cl)cc2)ns1	-43%	-8%	38*	0%	68*	-8%
CCN1CCN(Cc2coc3ccc(C)cc3c2=O)CC1	-39%	-11%	27*	10%	38*	1%
O=C(CSc1nnc(-c2ccc([N+](=O)[O-])cc2)o1)Nc1ccccc1	x	13%	x	x	x	x
O=C(O)c1cc(-c2ccc(/C=N/N3C(=O)C4C5C=CC(CC5)C4C3=O)o2)ccc1Cl (stereo not drawn)	-27%	3%	2	10%	20	0%
O=C(Nc1ccccc1Cl)c1cccc(NC(=O)C2C3CC4OC(=O)C2C4C3)c1 (stereo not drawn)	-16%	-3%	-1	-2%	-9	7%
COc1ccc(OC)c(NC(=O)N2CCCc3ccccc32)c1	-20%	-13%	25*	0%	30	-3%
O=C(c1ccc([N+](=O)[O-])cc1)N1CCSC1c1ccc(Br)cc1 (stereo not drawn)	-9%	9%	5	-23%	-3	-5%
CCN(CC)S(=O)(=O)c1ccc2c(c1)nc(CCC(=O)OCC(=O)Nc1cc(OC)cc(OC)c1)n2C	62%	-9%	0	4%	-5	-5%
CCOc1ccccc1NC(=O)c1ccc2ccccc2c1	-59%	-21%	23*	12%	x	-6%
O=C(Nc1cccnc1)C1CCCN(S(=O)(=O)c2ccccc2)C1 (stereo not drawn)	40%	-14%	-3	1%	-4	0%
O=C(/C=C/c1ccc(F)cc1)NC(=S)Nc1ccccc1	-13%	-2%	13	0%	34*	0%
COc1ccc(C(=O)CCN2CCCCCC2)cc1	-12%	-3%	11	-2%	14	-24%
CCCCc1ccc(NC(=S)NCC2CCCO2)cc1 (stereo not drawn)	-16%	u	8.8*	u	33*	0%
CCOc1cccc(/C=C/c2ccc3cccc(O)c3n2)c1OC	-35%	3%	52*	50%	93*	-2%
Cc1ccc(NC(=S)NCc2ccc(F)cc2)cc1	x	x	x	5%	x	x
Cc1ccc(NC(=O)c2cc3ccccc3o2)cc1Cl	-41%	-6%	47*	22%	111*	-3%
CC(C)N(C(=O)CSc1nc2ccccc2n1-c1ccccc1)C(C)C	40%	-15%	-2	4%	-2	-14%
O=C(Nc1ccc(Nc2ccccc2)cc1)c1ccccc1	x	x	x	-10%	x	x
CCOC(=O)C1=C(C)OC(N)=C(C#N)C1c1cc(F)ccc1F (stereo not drawn)	-17%	-8%	-5	3%	-4	0%
Cc1cccc(OCCCN2C(=O)C(=O)c3cc(C)ccc32)c1	-5%	u	1	u	20	-3%
CCCCn1c(N)c(N(CCOC)C(=O)CCCn2c(=O)oc3ccccc32)c(=O)[nH]c1=O	x	x	x	0%	x	x
Cc1ccc(Nc2nc(N)nc(CSc3nnc(-c4ccncc4)o3)n2)cc1	-7%	1%	14*	26%	48*	-2%
Cc1ccc(Cn2cc(/C=N/Nc3ccc([N+](=O)[O-])cn3)c3ccccc32)cc1	-48%	-14%	19*	-9%	+	10%
SMILES	AmpC no deterg	AmpC inh detg	Cycloheximide cs	AMA1 RON2 block	Shiga inhibitor	SARS PLpro yeast
CCOc1ccccc1NC(=O)c1ccc2[nH]c(C)c(C)c2c1	-36%	5%	42*	-8%	43*	4%
COc1ccc(C(=O)C(CN2CCCC2)c2ccccc2)cc1 (stereo not drawn)	-10%	-17%	25*	-5%	9	-32%
O=C(Nc1ccc2c(c1)OCCO2)c1ccc(Br)c(S(=O)(=O)N2CCOCC2)c1	-5%	-13%	32*	-7%	52*	1%
Nc1nonc1C(=O)N/N=C/c1ccncc1	-11%	4%	14	18%	25	-4%
COc1ccc(NC(=O)c2ccco2)cn1	-8%	2%	11	-2%	28	0%
O=C(Oc1ccc(C(=S)N2CCOCC2)cc1)c1ccc(Br)cc1	-12%	-2%	-7	3%	-4	-24%
C=CCN1C(=O)/C(=C\c2ccc(OC(=O)c3ccco3)c(OC)c2)SC1=S	-38%	5%	27*	-12%	41	-1%
O=C(NCc1ccccc1Br)c1ccncc1	-9%	2%	3	9%	17	1%
COc1ccc(-c2nnc3n2C(C)(C)Cc2cc(OC)c(OC)cc2-3)cc1	5%	-7%	-2	x	-17	u
O=C(Nc1ccccc1Cl)c1ccc([N+](=O)[O-])o1	-9%	-1%	60*	28%	110*	u
Cc1ccccc1-c1nc2cc(Cl)ccc2c(=O)o1	-36%	-5%	7	6%	2	-1%
CC(Sc1nnc2n1CCCCC2)C(=O)Nc1ccccc1[N+](=O)[O-] (stereo not drawn)	4%	x	x	2%	x	x
Clc1ccc(-c2ccc(CNCc3ccccn3)o2)cc1	51%	-13%	21*	-22%	24*	-6%
O=C(NCCc1c[nH]c2ccccc12)c1ccc(-n2cnnn2)cc1	-36%	2%	5	-5%	25	5%
O=C(NNc1c2ccccc2nc2ccccc12)c1ccc(O)cc1	-58%	u	24*	-3%	-7	2%
COc1ccc(C(=O)N2CCc3ccccc32)cc1	-16%	-7%	30*	4%	46*	11%
CCc1nnc(NC(=O)CSc2nnc(-c3c[nH]c4ccccc34)n2CC)s1	-36%	1%	-3	3%	-20	2%
CN1/C(=C\C=C2/C(=O)Oc3ccccc3C2=O)C(C)(C)c2ccccc21	-10%	-9%	39*	-6%	40*	8%
COC(=O)c1ccc(-c2noc(CN(Cc3ccncc3)CC3CCCO3)n2)cc1 (stereo not drawn)	36%	-5%	-4	15%	-11	0%
CCOC(=O)c1c(NC(=O)CSc2nnnn2C)sc(C)c1-c1ccc(C)cc1	27%	u	16*	-2%	-16	8%
O=C(Nc1ccc2oc(-c3cccc4ccccc34)nc2c1)c1ncn[nH]1	-1%	-2%	18*	100%	27	10%
COc1ccc(-c2n[nH]c(C)c2-c2cscn2)c(O)c1	-3%	12%	-4	98%	-3	1%
CCOC(=O)c1sc(Nc2ccc(C)cc2C)nc1C	-19%	0%	18*	u	19	-12%
COc1ccc(C)cc1NC(=O)c1cnc2n(c1=O)CCS2	-6%	u	10*	-1%	6	5%
CCCc1c(C(=O)N/N=C/c2c[nH]c3ccccc23)nnn1-c1nonc1N	x	x	x	9%	x	x
O=C1CN=C(c2ccccc2)c2ccccc2N1	-15%	-3%	-2	37%	-11	1%
